The test system of experiment [1] is Human papillomavirus type 1a protein E7 (residues 44-93). In words: HPV1a E7 fragment binders on microarrays, primary screen, biochemical, small-molecule microarray, residues 44-93, 635 nm fluorescence (AID 1108).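 Further: E7 fragment applied at 1 µg/mL in TBST for 1 h at 4 C; score combines spot fluorescence with its signal to noise ratio.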 The settings on record: small-molecule microarray binding, fluorescence 635 nm; higher = more signal.
A short description of experiment [2]: modulators of HCV replicon luciferase signal, primary screen, HCV replication inhibitor project, Huh7 cells, luciferase reporter (AID 1109).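 Further: huh7 hepatoma cells harbouring a luciferase neomycin HCV replicon reporter; luciferase luminescence as measure of HCV replicon replication; test concentration not given here.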 The settings on record: 48 h, higher = more signal.
Experiment [3] has as its target Left-right determination factor 2 (Homo sapiens) (UniProt O00292). In words: LEFTY2 binders on small-molecule microarrays, primary screen, biochemical, small-molecule microarray, 635 nm fluorescence scan (AID 1110). Conditions: LEFTY2 binding, higher = more signal.
Experiment [4] has as its target Calmodulin-1 (Homo sapiens) (UniProt P0DP23). In words: CALM1 binders on microarrays, EGTA buffer, profiling panel, biochemical, small-molecule microarray, Cy5-labelled CALM1 (AID 1111).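 Further: labelled calmodulin applied in Tris saline Tween buffer holding calcium plus EGTA and DTT.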 The settings on record: Cy5-CALM1 binding fluorescence, higher = more signal.
Experiment [5] has the same target. The experiment can be described thus: calcium-bound CALM1 binders on microarrays, profiling panel, artefact control for SMM control-protein annotation, biochemical, small-molecule microarray, Cy5-labelled CALM1, plus calcium (AID 1112).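 Further: score merges spot fluorescence with signal to noise from triplicate slides.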 Conditions: Cy5-CALM1 binding fluorescence, higher = more signal.
The nature of experiment [6]: small-molecule microarray binders of probe aWnt5a, primary screen, biochemical, biotinylated probe, 635/667 nm fluorescence (AID 1113).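 Further: score merges 667 nm fluorescence intensity with signal-to-noise per printed feature.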 The settings on record: higher = more signal.
Experiment [7] is described as follows: small-molecule microarray binders of probe aShh, primary screen, biochemical, biotinylated probe, 635/667 nm fluorescence (AID 1114).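 Further: probe is biotin-labelled aShh protein from a stem cell growth factor screen; measures binding of labelled protein to compounds printed on the slide; score merges feature fluorescence at 667 nm with signal-to-noise.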 Conditions: higher = more signal.
Experiment [8] can be described thus: small-molecule microarray binders of probe aNog, primary screen, biochemical, biotinylated probe, 635/667 nm fluorescence (AID 1115).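 Further: probe is biotinylated aNog protein used at 0.15 µg/mL for 1 h at 4 C; z-score combines 667 nm fluorescence of each spot with its signal to noise.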 Conditions: higher = more signal.
The target in experiment [9] is Torsin-1A-interacting protein 1 (Homo sapiens) (UniProt Q5JTV8). The experiment can be described thus: LAP1 binders from COS7 cell lysate, primary screen, small-molecule microarray, 635/667 nm fluorescence (AID 1116). The settings on record: COS7-hLAP1 lysate binding, 635 nm fluorescence, higher = more signal.
Experiment [10] concerns the target Alpha-bungarotoxin (Bungarus multicinctus) (UniProt P60615). The experiment can be described thus: alpha-bungarotoxin binders on microarray, profiling panel, artefact control for SMM control protein annotation, biochemical, small-molecule microarray, Alexa647 label, 635/667 nm fluorescence (AID 1117). Conditions: alpha-BTX-A647 binding fluorescence, higher = more signal.

Sequence of Alpha-bungarotoxin (Bungarus multicinctus) (P60615 whole entry, looked up): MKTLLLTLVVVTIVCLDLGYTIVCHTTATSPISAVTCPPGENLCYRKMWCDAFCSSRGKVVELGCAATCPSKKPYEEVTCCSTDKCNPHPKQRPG
Sequence of Left-right determination factor 2 (Homo sapiens) (O00292 whole entry, looked up): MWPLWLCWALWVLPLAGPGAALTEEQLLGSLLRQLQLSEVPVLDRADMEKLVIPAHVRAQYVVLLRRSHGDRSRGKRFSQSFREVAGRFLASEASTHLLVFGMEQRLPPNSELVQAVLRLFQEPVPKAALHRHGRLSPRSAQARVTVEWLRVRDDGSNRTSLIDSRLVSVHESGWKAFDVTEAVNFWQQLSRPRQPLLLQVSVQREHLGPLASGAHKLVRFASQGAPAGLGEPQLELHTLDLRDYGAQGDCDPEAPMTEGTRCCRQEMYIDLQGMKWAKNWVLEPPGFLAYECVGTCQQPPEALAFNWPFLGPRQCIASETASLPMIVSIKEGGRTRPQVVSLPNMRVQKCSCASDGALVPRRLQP
Sequence of Torsin-1A-interacting protein 1 (Homo sapiens) (Q5JTV8 whole entry, looked up): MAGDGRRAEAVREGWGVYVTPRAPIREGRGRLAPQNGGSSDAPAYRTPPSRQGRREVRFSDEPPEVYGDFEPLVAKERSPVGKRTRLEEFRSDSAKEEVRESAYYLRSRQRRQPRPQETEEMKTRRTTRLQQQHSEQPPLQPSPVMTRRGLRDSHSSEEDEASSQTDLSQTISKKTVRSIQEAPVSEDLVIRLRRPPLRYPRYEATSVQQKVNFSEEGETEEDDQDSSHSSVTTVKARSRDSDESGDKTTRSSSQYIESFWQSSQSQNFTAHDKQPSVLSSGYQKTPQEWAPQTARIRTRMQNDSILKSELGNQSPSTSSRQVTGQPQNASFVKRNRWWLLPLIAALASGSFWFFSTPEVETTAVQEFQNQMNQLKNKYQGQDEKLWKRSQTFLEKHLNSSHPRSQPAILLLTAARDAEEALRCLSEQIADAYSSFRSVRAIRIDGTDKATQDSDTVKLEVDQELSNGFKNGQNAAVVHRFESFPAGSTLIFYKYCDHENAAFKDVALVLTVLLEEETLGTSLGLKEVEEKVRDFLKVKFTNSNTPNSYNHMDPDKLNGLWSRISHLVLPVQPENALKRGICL

Turning to `C=CCN1C(=O)[C@]2(O[C@H](CCO)[C@@H]([Si](C)(C)c3ccc(OC)cc3)[C@@H]2C)c2cc(N3C(=O)c4cccc5cccc3c45)ccc21`, the composite z-score in [1] was 1.17; in experiment [3] it was 0.164; in experiment [4], 0.719; in [5], 0.124; in experiment [6], -0.159; in experiment [7], 0.0639. Further, the results for the composite z-score in [8], in [9] and in experiment [10] were -0.338, 0.374 and 0.3, respectively. In addition, the z-score in experiment [2] was -5.11.

For the molecule `COc1ccc([Si](C)(C)[C@H]2[C@H](CC(=O)N3Cc4ccccc4C[C@H]3CO)O[C@@]3(C(=O)N(Cc4ccc(N5CCC5=O)cc4)c4ccccc43)[C@@H]2C)cc1`, the composite z-score in [1] is 1.37; in experiment [3], 1.22; in [4], 1.02; in experiment [5], -0.89; in experiment [6], 0.0158; in [7] it was -0.144. For the same molecule, the composite z-score in [8] is 1.65; in experiment [9], 1.45; in experiment [10], 0.548. The z-score in experiment [2] is -3.99.

Regarding `COc1ccc(NN2C(C(O)c3ccc([N+](=O)[O-])cc3)C=CC3C(=O)N(C4CCCCC4)C(=O)C32)cc1` (stereo not given), the composite z-score in [1] is 1.35; in [3], -0.0693; in [4] it was 1.04; in [5], 0.212; in experiment [6], -0.0758; in experiment [7] it was 0.368. For the same molecule, the figures for the composite z-score in [8], in experiment [9] and in experiment [10] were 0.797, 0.55 and 0.799, respectively. Also, the z-score in [2] was found to be 0.376.

As for `O=C1C2C=CC(C(O)c3c(F)cccc3Cl)N(Nc3ccccc3)C2C(=O)N1c1ccccc1` (stereo not given), the composite z-score in experiment [1] was found to be 1.46; in experiment [3], 0.407; in [4] it was 1.46; in experiment [5] it was 0.546; in [6], 0.0775; in [7] it was 0.969. The composite z-score amounted to 1.59 in [8], 0.765 in experiment [9] and 0.933 in experiment [10]. For the same molecule, in experiment [2], the z-score is -0.927.

On to `O=C1C2C=CC(C(O)C(c3ccccc3)c3ccccc3)N(n3cnnc3)C2C(=O)N1Cc1ccccc1` (stereo not given), for which the composite z-score is 1.24 in experiment [1]; -0.164 in experiment [3]; 0.836 in experiment [4]; -0.34 in experiment [5]; 0.07 in experiment [6]; 0.184 in experiment [7]. In addition, the composite z-score in experiment [8] was 0.976; in [9], 1.57; in experiment [10], 0.652. Further, the z-score in [2] is -0.832.

In the case of `COCCOC(=O)N1C(=O)[C@@]2(c3cc(C#CCNC(N)=O)ccc31)[C@H](C(=O)NC[C@H](O)c1ccccc1)[C@H]1C(=O)O[C@H](c3ccccc3)[C@H](c3ccccc3)N1[C@@H]2c1ccccc1OCCO`, the composite z-score in [1] is 1.35; in experiment [3] it was 0.0826; in [4], 1.96; in experiment [5] it was 0.0588; in experiment [6], 0.207; in [7], -0.0375. Further, the figures for the composite z-score in experiment [8], in experiment [9] and in experiment [10] were 1.32, 0.667 and 1.43, respectively. For the same molecule, the z-score in experiment [2] is -0.807.

On to `[N-]=[N+]=Nc1ccccc1C[C@]1(C(N)=O)N=C(c2ccc(OCCCO)cc2)O[C@H]1c1ccccc1`, for which the composite z-score was 1.43 in [1]; -0.932 in experiment [3]; 1.59 in experiment [4]; 0.0189 in experiment [5]; -0.0721 in [6]; 0.0723 in [7]. The figures for the composite z-score in experiment [8], in experiment [9] and in [10] were -0.235, 2.05 and 1.03, respectively. Also, in [2], the z-score is -0.947.

Regarding `CN1C(=O)[C@]2(Cc3ccccc3)N=C(c3ccc(OCCCO)cc3)O[C@@H]2c2ccccc21`, the composite z-score in experiment [1] is 1.46; in [3] it was 0.235; in experiment [4], 0.33; in [5] it was -0.323; in experiment [6], 0.0761; in experiment [7], 0.0469. In addition, the composite z-score was 0.849 in experiment [8], 1.3 in experiment [9] and 0.51 in experiment [10]. In addition, the z-score in [2] is -1.36.

In the case of `O=C(NCc1ccc(F)cc1)[C@H]1C[C@H]2C(=O)N[C@@H](Cc3ccccc3)C(=O)N2[C@H]1c1ccc(O)cc1`, the composite z-score in [1] was 0.335; in experiment [3], -0.469; in experiment [4], 0.0755; in experiment [5], 0.531; in [6], -0.148; in experiment [7] it was -0.244. Besides, the composite z-score in experiment [8] is -0.235; in [9], 0.33; in [10], -0.051. For the same molecule, the z-score in experiment [2] was -0.522.

Regarding `CN(C)CCCNC(=O)[C@@]1(c2ccc([N+](=O)[O-])cc2)CC(=O)N(C2CCCCC2)[C@@H]1c1ccc(CO)cc1`, the composite z-score is 1.04 in [1]; -0.419 in experiment [3]; 0.465 in experiment [4]; 0.0617 in experiment [5]; -0.25 in experiment [6]; -0.408 in experiment [7]. For the same molecule, the composite z-score was -0.483 in experiment [8], 0.218 in experiment [9] and 0.8 in experiment [10]. Besides, in [2], the z-score is -1.77.

As to `[N-]=[N+]=Nc1ccccc1C[C@]1(C(=O)NCC(O)CO)N=C(c2ccc(OCCCO)cc2)O[C@H]1c1ccccc1N=[N+]=[N-]` (stereo not given in full), the composite z-score in [1] was 0.577; in experiment [3], -0.588; in experiment [4], 0.771; in [5] it was 0.839; in experiment [6], -0.0285; in experiment [7], 0.232. In addition, the composite z-score in experiment [8] is -0.0592; in experiment [9], 0.407; in [10], 0.15. For the same molecule, the z-score in experiment [2] was -1.74.

As for `C=CCN1C(=O)[C@@]2(O[C@@H](CCO)[C@H]([Si](C)(C)c3ccc(OC)cc3)[C@H]2C)c2cc(NC(=O)c3ccc(OC)cc3)ccc21`, the composite z-score in [1] was -0.747; in [3], 0.629; in [4], -0.178; in experiment [5], 0.678; in [6] it was -0.199; in experiment [7] it was 0.0062. Further, the composite z-score is 0.141 in experiment [8], -0.419 in [9] and 0.565 in experiment [10]. For the same molecule, the z-score in experiment [2] was -4.9.

For the molecule `NCCCCCNC(=O)[C@@H]1C[C@@H]2C(=O)N[C@@H](Cc3ccccc3)C(=O)N2[C@@H]1c1cccc(OCCO)c1`, the composite z-score was 0.762 in [1]; -0.178 in [3]; 0.429 in experiment [4]; 0.791 in [5]; 0.404 in experiment [6]; -0.0652 in [7]. The composite z-score in experiment [8] amounted to 0.0256; in [9], 0.362; in experiment [10], 1.69. Moreover, the z-score in [2] is -0.988.

For the molecule `CCOC(=O)C[C@H]1[C@H](OC(=O)Cc2ccc3c(c2)OCO3)[C@@H](NC(=O)c2ccc(-c3ccccc3)cc2)c2cc(OCCCO)ccc2N1C(=O)Cc1ccc(OC)cc1`, the composite z-score in experiment [1] is 0.911; in experiment [3], 0.253; in experiment [4], 0.644; in [5], 0.0039; in experiment [6], 0.0673; in [7] it was 0.173. Further, the composite z-score in experiment [8] is 0.0804; in experiment [9] it was 0.521; in experiment [10], -0.256. Further, the z-score in experiment [2] was -1.48.

Turning to `COCCOC(=O)N1C(=O)[C@@]2(c3cc(C#Cc4ccc(OC)cc4)ccc31)[C@H](C(N)=O)[C@H]1C(=O)O[C@H](c3ccccc3)[C@H](c3ccccc3)N1[C@@H]2c1ccccc1OCCO`, the composite z-score in experiment [1] is 1.33; in experiment [3], 0.738; in experiment [4], 2.22; in experiment [5], 0.618; in experiment [6] it was -0.0134; in [7] it was -0.0988. The composite z-score in [8] is 0.168; in experiment [9] it was 2.3; in [10], 2.97. In experiment [2], the z-score is -1.49.

For the molecule `O=C1NC(=O)C2C1C=CC(C(O)c1ccccc1)N2Nc1ccc(Cl)cc1Cl` (stereo not given), the composite z-score in [1] is 1.39; in [3], 0.628; in [4] it was 2.13; in [5] it was 1.09; in [6], 0.17; in [7] it was 0.412. Further, the composite z-score is 1.44 in experiment [8], 1.98 in experiment [9] and 1.55 in experiment [10]. In [2], the z-score was -1.25.

Source of the values: PubChem BioAssay.
